# Experimental data published in PubChem BioAssay AID1159580 (chemical genetic matrix, 2015).
# Among all 5,500 compounds or so, about 2,000 (36%) were called active. Another 18% or so got no clear call; they are omitted. This is one part of the list. Unmarked numbers belong to inactive results. Cut-off read from the data, not from the text of the source: active = normalized growth mostly below about 0.91 (no sharp cut-off); inconclusive = no clear call, values can overlap the other calls; inactive = mostly above about 0.92.
# Experiment: chemical genetic growth profiling, strain panel (AID 1159580);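 note: tested at 20 µM; growth read once vehicle control cultures reached saturation at 30 °C; 1 = growth at the plate median or of vehicle wells; lower values mean less growth of the strain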
# Conditions: S. cerevisiae deletion strains, growth OD
smiles,measurement,setting,value
C=CCCCCCCCCCCCC(O)CC(O)CO (centres undefined),normalized growth,"locus YJR043C, strain POL32, stronger effect = lower value",0.952
same,normalized growth,"locus YJR075W, strain HOC1, stronger effect = lower value",0.896
same,normalized growth,"locus YKL009W, strain mrt4, stronger effect = lower value",0.852 (active)
same,normalized growth,"locus YKL068W, stronger effect = lower value",0.995
same,normalized growth,"locus YKL085W, strain MDH1 (second series), stronger effect = lower value",0.96
same,normalized growth,"locus YKL085W, strain MDH1, stronger effect = lower value",0.96
same,normalized growth,"locus YKL160W, strain elf1, stronger effect = lower value",0.989
same,normalized growth,"locus YKL190W, strain CNB1, stronger effect = lower value",0.947
same,normalized growth,"locus YKR001C, strain vps1, stronger effect = lower value",0.839 (active)
same,normalized growth,"locus YKR026C, strain gcn3, stronger effect = lower value",0.988
same,normalized growth,"locus YKR091W, strain srl3, stronger effect = lower value",0.995
same,normalized growth,"locus YLL001W, strain dnm1, stronger effect = lower value",0.976
same,normalized growth,"locus YLL026W, stronger effect = lower value",0.997
same,normalized growth,"locus YLL041C, strain sdh2, stronger effect = lower value",0.998
same,normalized growth,"locus YLR027C, strain aat2, stronger effect = lower value",0.999
same,normalized growth,"locus YLR039C, strain RIC1, stronger effect = lower value",0.996
same,normalized growth,"locus YLR058C, strain SHM2, stronger effect = lower value",0.944
same,normalized growth,"locus YLR102C, strain apc9, stronger effect = lower value",0.99
same,normalized growth,"locus YLR221C, strain rsa3, stronger effect = lower value",0.998
same,normalized growth,"locus YLR258W, strain gsy2, stronger effect = lower value",1.01
same,normalized growth,"locus YLR262C, strain YPT6 (second series), stronger effect = lower value",1.01
same,normalized growth,"locus YLR262C, strain YPT6, stronger effect = lower value",0.959
same,normalized growth,"locus YLR268W, strain sec22, stronger effect = lower value",0.971
same,normalized growth,"locus YLR320W, strain mms22, stronger effect = lower value",0.985
same,normalized growth,"locus YLR330W, strain CHS5, stronger effect = lower value",0.917 (active)
same,normalized growth,"locus YLR342W, strain FKS1 (second series), stronger effect = lower value",0.756 (active)
same,normalized growth,"locus YLR342W, strain FKS1, stronger effect = lower value",1
same,normalized growth,"locus YLR357W, strain rsc2, stronger effect = lower value",0.975
same,normalized growth,"locus YLR370C, strain arc18, stronger effect = lower value",0.993
same,normalized growth,"locus YLR371W, strain rom2, stronger effect = lower value",0.952
same,normalized growth,"locus YLR384C, strain iki3, stronger effect = lower value",0.997
same,normalized growth,"locus YLR418C, strain cdc73, stronger effect = lower value",0.759 (active)
same,normalized growth,"locus YML016C, strain PPZ1, stronger effect = lower value",0.988
same,normalized growth,"locus YML032C, strain rad52, stronger effect = lower value",0.869 (active)
same,normalized growth,"locus YML120C, strain ndi1, stronger effect = lower value",0.995
same,normalized growth,"locus YML124C, strain tub3, stronger effect = lower value",0.991
same,normalized growth,"locus YMR058W, strain fet3, stronger effect = lower value",1.01
same,normalized growth,"locus YMR078C, strain ctf18, stronger effect = lower value",0.964
same,normalized growth,"locus YMR125W, strain sto1, stronger effect = lower value",0.979
same,normalized growth,"locus YMR129W, stronger effect = lower value",0.988
same,normalized growth,"locus YMR205C, strain PFK2, stronger effect = lower value",0.974
same,normalized growth,"locus YMR223W, strain ubp8, stronger effect = lower value",0.858 (active)
same,normalized growth,"locus YMR231W, strain pep5, stronger effect = lower value",0.995
same,normalized growth,"locus YMR263W, strain SAP30, stronger effect = lower value",0.955
